Assay: small-molecule microarray binders of probe aEGFR, primary screen, biochemical, biotinylated probe, 635/667 nm fluorescence (AID 1097);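 further: probe is a biotinylated anti-EGFR antibody binding compounds printed on slides; score combines fluorescence near 667 nm and signal to noise of each spot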
Conditions: higher = more signal

SMILES	composite z-score
COC(=O)[C@@]1(Cc2ccc(OC)cc2)[C@H]2c3cc(C(=O)N(C)C)n(Cc4cc(C)n(C)n4)c3C[C@H]2CN1C(=O)c1ccccc1	0.0423
O=C(NCc1ccccc1)[C@]1(Cc2ccccc2)N=C(c2ccc(OCCCO)cc2)O[C@@H]1c1ccccc1	0.676
[N-]=[N+]=NCc1ccccc1[C@H]1OC(c2ccc(OCCCO)cc2)=N[C@@]1(Cc1ccccc1N=[N+]=[N-])C(=O)N1CCCCC1	0.23
COCCOC(=O)N1C(=O)[C@@]2(c3ccccc31)[C@H](c1ccc(OCCO)cc1)N1[C@H](c3ccccc3)[C@H](c3ccccc3)OC(=O)[C@H]1[C@@H]2C(=O)NC[C@H](O)c1ccccc1	-0.0759
COc1ccc(C(=O)Nc2ccc3c(c2)[C@]2(O[C@@H](CCO)[C@H]([Si](C)(C)c4ccc(OC)cc4)[C@H]2C)C(=O)N3Cc2ccccc2)cc1	-0.107
CN(C)C(=O)[C@]1(Cc2ccccc2N=[N+]=[N-])N=C(c2ccc(OCCCO)cc2)O[C@@H]1c1ccccc1CN=[N+]=[N-]	-0.0509
COCCOC(=O)N1C(=O)[C@@]2(c3cc(C#Cc4ccc(OC)cc4)ccc31)[C@H](C(=O)N1CCc3cc(OC)c(OC)cc3C1)[C@H]1C(=O)O[C@H](c3ccccc3)[C@H](c3ccccc3)N1[C@@H]2c1ccc(O)cc1	-0.0197
COc1ccc(C#Cc2ccc3c(c2)[C@]2(C(=O)N3)[C@H](C(N)=O)[C@H]3C(=O)O[C@H](c4ccccc4)[C@H](c4ccccc4)N3[C@@H]2c2ccc(O)cc2)cc1	0.391
COc1ccc([Si](C)(C)[C@@H]2[C@@H](CCO)O[C@]3(C(=O)N(Cc4ccccc4)c4ccc(N5C(=O)COc6ccccc65)cc43)[C@H]2C)cc1	-0.187
CC(C)(C)OC(=O)CC[C@@]1(C(=O)N2CCCCC2)N=C(c2ccc(OCCCO)cc2)O[C@@H]1c1ccccc1CN=[N+]=[N-]	0.0026
CC(C)C(CO)N1C(=O)[C@@H]2[C@H]3C(=O)OCC=C[C@H]3OC23C=CCN(CCN2CCOCC2)C(=O)[C@@H]13 (stereo not given in full)	-0.244
CN1C(=O)C2C=CC(C(O)c3cccc4ccccc34)N(NC(=O)OC(C)(C)C)C2C1=O (stereo not given)	0.37
COCCOC(=O)N1C(=O)[C@@]2(c3cc(C#Cc4ccc(OC)cc4)ccc31)[C@H](C(=O)N1CCc3cc(OC)c(OC)cc3C1)[C@H]1C(=O)O[C@H](c3ccccc3)[C@H](c3ccccc3)N1[C@@H]2c1ccc(OCCO)cc1	0.0343
CCOC(=O)C1=CC[C@@H](c2ccccc2)N(S(=O)(=O)c2ccc(C)cc2)[C@H]1C=C(C)C	0.101
C[N+](C)(C)CCCC[C@@H]1NC(=O)[C@H]2C[C@@H](C(=O)NCCCCCCN)[C@@H](c3cccc(OCCO)c3)N2C1=O	0.693
COC(=O)C(CC#Cc1ccc2c(c1)[C@]1(C(=O)N2)[C@H](c2ccc(O)cc2)N2[C@H](c3ccccc3)[C@H](c3ccccc3)OC(=O)[C@H]2[C@@H]1C(N)=O)C(=O)OC	0.162
CCOc1cc(C(O)C2C=CC3C(=O)NC(=O)C3N2Nc2ccccn2)ccc1O (stereo not given)	-0.0947
C[N+](C)(C)CCCCCCNC(=O)[C@@H]1C[C@@H]2C(=O)NCC(=O)N2[C@@H]1c1cccc(OCCO)c1	-0.0531

SMILES	composite z-score
O=C1c2ccccc2C(=O)C2CC([C@H]3Oc4ccccc4S(=O)(=O)N4CCC[C@@H]34)=CCC12 (stereo not given in full)	-0.124
CCCc1cc2c(n1Cc1ccc(OC)cc1)C(C)C1CN(C(=O)c3ccccc3)C(C)(C(=O)OC)C21 (stereo not given)	0.389
CC(=O)NCCCC[C@@H]1NC(=O)[C@@H]2C[C@H](C(=O)NCCCC[N+](C)(C)C)[C@H](c3cccc(OCCO)c3)N2C1=O	-0.162
[N-]=[N+]=Nc1ccccc1[C@@H]1OC(c2ccc(OCCCO)cc2)=N[C@]1(CCS(=O)(=O)c1ccccc1)C(=O)NCc1ccccc1	0.203
CN(C)CCCC[C@@H]1NC(=O)[C@H]2C[C@@H](C(=O)NCCCCCCNC(=O)CS)[C@@H](c3ccc(O)cc3)N2C1=O	-0.173
COC(=O)[C@@]1(Cc2ccc(OC)cc2)[C@H]2c3cc(C(=O)N4CCCC4)n(Cc4ccc(C)o4)c3C[C@H]2CN1C(=O)c1ccccc1	0.0059
O=C1N(Cc2ccccc2)c2ccccc2[C@H]2OC(c3ccc(OCCCO)cc3)=N[C@@]12CCS(=O)(=O)c1ccccc1	-0.0531
COCCCNC(=O)[C@]1(Cc2ccccc2)N=C(c2ccc(OCCCO)cc2)O[C@@H]1c1ccccc1N=[N+]=[N-]	-0.0238
CCCCC(=C=CC[C@H](O)c1cccc(OCCO)c1)C[C@H](O)COCc1ccccc1	-0.154
COC(=O)c1ccc(OC)c(/C=C\CC(CCc2ccccc2)OC(=O)c2ccncc2)c1 (stereo not given)	-0.195
COc1ccc([Si](C)(C)[C@H]2[C@H](CC(=O)N3CCC[C@H]3CO)O[C@@]3(C(=O)N(Cc4ccc(N5C(=O)c6cccc7cccc5c67)cc4)c4ccccc43)[C@@H]2C)cc1	0.0333
COc1cc(NN2C(C(O)c3ccc(I)cc3)C=CC3C(=O)N(C)C(=O)C32)cc(OC)c1OC (stereo not given)	0.113
C=CCC(OC(C)=O)[C@@H]1[C@@H](N(Cc2ccc(-c3ccccc3)cc2)C(=O)c2cccc3ccccc23)c2cc(OCCCO)ccc2N1C(=O)c1ccc2ccccc2n1 (stereo not given in full)	0.045
C=CCC(OC(C)=O)[C@@H]1[C@@H](N(Cc2cccc3ccccc23)C(=O)Cc2ccc(F)cc2)c2cc(OCCCO)ccc2N1C(=O)Cc1ccc(OC)cc1 (stereo not given in full)	-0.309
O=C1O[C@H](c2ccccc2)[C@H](c2ccccc2)N2[C@H]1[C@@H](C(=O)N1CCN(c3ncccn3)CC1)[C@]1(C(=O)Nc3ccc(C#CCCO)cc31)[C@H]2c1ccccc1OCCO	-0.0014
COC(=O)[C@@]1(Cc2ccccc2)[C@H]2c3cc(C(=O)N4CCCC4)n(CCO)c3C[C@H]2CN1C(=O)c1ccccc1	0.986
COCCCNC(=O)[C@@]1(Cc2ccccc2I)c2ccccc2C(=O)N(Cc2ccccc2Cl)[C@H]1c1ccc(CO)cc1	-0.0429

— PubChem BioAssay
